The full ranking holds about 33,000 sequences; the median of “E-score (-0.5 to 0.5)” is about -0.054, and the highest 2% start at about 0.39. Many of the other results were omitted from the sample, so the highest values are more common in it than they were.
The sequences below were run against Ylr278c (UniProt Q05854) (assay: PBM E-score (8-mer binding enrichment) (E-score (-0.5 to 0.5)); higher = stronger / more preferred TF binding). Settings: protein concentration: 200 nM; construct: GST-DNA-binding domain.
In short: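 Bound GST-tagged yeast transcription factors, applied at about 100-200 nM to double-stranded universal all-10-mer Agilent arrays, were detected with fluorescent anti-GST. Scans were normalised with masliner. A modified Wilcoxon-Mann-Whitney statistic, the E-score, was assigned to each ungapped eight-base word pooled with its reverse complement by the Universal PBM Analysis Suite.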

Sequence of UniProt Q05854 (Q05854 whole entry, the tested form may be a part): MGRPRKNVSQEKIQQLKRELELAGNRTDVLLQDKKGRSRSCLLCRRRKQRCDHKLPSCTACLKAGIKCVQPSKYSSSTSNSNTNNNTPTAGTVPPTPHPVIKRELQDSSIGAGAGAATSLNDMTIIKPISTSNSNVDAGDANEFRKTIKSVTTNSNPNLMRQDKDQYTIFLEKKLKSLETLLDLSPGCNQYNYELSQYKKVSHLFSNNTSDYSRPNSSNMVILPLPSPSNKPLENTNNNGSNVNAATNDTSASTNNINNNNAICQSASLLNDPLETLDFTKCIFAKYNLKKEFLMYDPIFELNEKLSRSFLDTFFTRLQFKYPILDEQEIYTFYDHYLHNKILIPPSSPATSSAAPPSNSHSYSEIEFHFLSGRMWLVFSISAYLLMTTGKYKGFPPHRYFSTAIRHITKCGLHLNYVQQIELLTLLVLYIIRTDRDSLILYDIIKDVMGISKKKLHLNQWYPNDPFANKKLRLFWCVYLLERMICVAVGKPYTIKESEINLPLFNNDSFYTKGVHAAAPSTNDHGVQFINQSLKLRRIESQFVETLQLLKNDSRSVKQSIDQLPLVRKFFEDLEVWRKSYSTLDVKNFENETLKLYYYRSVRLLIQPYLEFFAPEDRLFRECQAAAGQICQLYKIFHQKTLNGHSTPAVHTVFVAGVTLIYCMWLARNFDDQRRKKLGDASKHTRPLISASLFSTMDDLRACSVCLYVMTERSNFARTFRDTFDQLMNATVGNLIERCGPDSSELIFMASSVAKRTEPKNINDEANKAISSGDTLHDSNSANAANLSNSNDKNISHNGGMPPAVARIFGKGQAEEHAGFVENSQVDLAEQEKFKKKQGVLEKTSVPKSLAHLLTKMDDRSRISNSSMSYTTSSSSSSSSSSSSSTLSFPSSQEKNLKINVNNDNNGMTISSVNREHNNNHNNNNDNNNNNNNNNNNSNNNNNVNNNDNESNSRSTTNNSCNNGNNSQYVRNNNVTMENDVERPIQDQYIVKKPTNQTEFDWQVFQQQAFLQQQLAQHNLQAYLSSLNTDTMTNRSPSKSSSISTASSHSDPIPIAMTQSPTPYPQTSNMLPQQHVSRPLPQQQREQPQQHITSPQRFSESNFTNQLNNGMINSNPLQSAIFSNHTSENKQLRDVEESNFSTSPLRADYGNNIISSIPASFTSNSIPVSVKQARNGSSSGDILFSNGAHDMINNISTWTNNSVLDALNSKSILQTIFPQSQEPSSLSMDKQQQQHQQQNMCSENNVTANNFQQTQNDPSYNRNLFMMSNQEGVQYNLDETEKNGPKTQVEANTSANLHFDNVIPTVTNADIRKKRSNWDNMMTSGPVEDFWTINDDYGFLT

Sequence | PBM E-score
CAATTCCG | 0.465
CTGAGCAG | -0.238
CGGCGGAC | 0.411
AGGTCCGC | 0.333
GGAGCGGA | 0.396
ACGATCGG | 0.334
CCGGACGG | 0.396
AGGGCCCG | 0.152
ACCCGGGC | 0.273
ATTGGAAG | -0.0562
AAGGGTCC | 0.216
AAATGCCC | -0.0631
AATCCGCG | 0.323
CGTGGGCA | -0.16
ATCCCGGG | 0.392
ATCGTGAA | 0.00733
ACGTCGGA | 0.385
CGGATTTC | 0.448
AATCCCGT | 0.346
ACTACTCG | 0.0653
CGTGGTAG | -0.0716
ATCCTCAG | 0.0306
CGAACTAA | -0.0681
ACAGGAGA | -0.0277
GTCACGAA | -0.0546

Sequence | PBM E-score
CGGGGATC | 0.408
CTGGAGTA | -0.0695
CGTCGGAA | 0.43
CGAGTCAG | -0.151
AATCCTGG | -0.0892
CACCGAAG | 0.167
AACACCGC | 0.27
ATACTCCC | 0.243
ACCTCTTA | 0.176
GATCCGGA | 0.439
CCCATGGC | -0.0499
CGCCGGAG | 0.459
TACCCCGA | 0.411
CTGTCCGC | 0.14
ATGTCCCC | 0.042
CCCGGTAG | 0.252
ATCCGACC | 0.234
TAAAGAAA | 0.0382
GCCGGCAA | 0.391
ACCCGGAC | 0.396
ATATCTCA | 0.0231
CACGCGGA | 0.379
GGTCGGAA | 0.338
CCTCCTGA | -0.172
TAAGAGGA | -0.0178

Sequence | PBM E-score
GTCAGATA | -0.151
AGTCCTGC | -0.116
CCCGGACC | 0.376
ACGACGCG | 0.0212
CGGCCGAG | 0.279
AGGAGACA | -0.0751
AGCGGATA | 0.287
GGGACAAC | -0.104
GCCGGAGA | 0.459
TCCGCGGA | 0.44
AAAATTAT | 0.214
GGGGCGGA | 0.412
ACGGATAA | 0.293
TAAGGAAA | -0.131
ACTGCCCT | -0.112
CCGGAGTA | 0.485
CCATCGGA | 0.415
ACCTCCAC | 0.0767
CAGGAGTC | 0.055
CACGCGAC | -0.0553
ACCTCTGA | -0.0775
GCCGATAA | 0.301
CATCCGTA | 0.183
CATCCCCA | -0.109
GAACCGGA | 0.426

Sequence | PBM E-score
ACTGATGC | -0.0244
CGGAGACC | 0.406
CACACCGG | 0.283
CCGATCCA | 0.208
CCCGGCGG | 0.396
GAGGCTAA | 0.0333
CCCGGGGA | 0.358
CCGGAGCC | 0.422
AGCCGGGG | 0.26
AATTCTGT | -0.0602
ATAGACCG | 0.0141
CGTCCATC | 0.145
ACGGAGTG | 0.401
CCCGGCGA | 0.326
AGCTTACG | -0.143
CGTGCCAA | -0.0693
CGGACATA | 0.454
AAACTCCG | 0.496
AAGGTCAA | -0.195
ATGTGGGA | -0.101
AGCAGGAT | -0.079
AGAAGTCA | -0.0826
AAGTCCTG | -0.106
CACCGAAA | 0.184
CCCAACAA | -0.0374

Sequence | PBM E-score
TATCCCGA | 0.258
CTAAACAC | -0.033
GTGCCGGA | 0.438
TCGGGTCA | 0.232
ATCCCGTG | 0.212
CATTGGCA | -0.208
ACGCATGC | -0.0181
AGAACCGG | 0.345
AGTGGGAG | -0.221
ATCAGCGG | 0.29
CCCTCCGA | 0.405
GGAATTCA | 0.183
GGAGACTA | 0.0463
ATCGGTGG | 0.13
TCCGATAA | 0.428
AGGAATTC | -0.0584
CGGCCGTA | 0.225
AAGTCCGT | 0.433
ACAGGAGT | -0.0336
CCGCGGAA | 0.414
GATTCCCA | 0.0255
CCCGGATA | 0.351
AATCCCGG | 0.439
CTGAGCTC | 0.0823
GCATACCC | -0.0377

Sequence | PBM E-score
CCCCGTCC | 0.252
CCGGGATA | 0.395
ATCGGCGA | 0.327
GTCACCCA | -0.109
GCACCACC | 0.0569
AGGTCCGA | 0.404
TAGGAGAA | -0.134
ACGGGATA | 0.261
ATCCAGAT | -0.146
AACTGCGA | 0.148
CAGAGTCC | 0.0837
ACCGCGGT | 0.178
AGTTCATA | -0.0477
AACCCGGT | 0.304
AGCTCCAC | -0.0221
AACCTAGG | -0.102
TAATCGGA | 0.417
CCCTGTCA | -0.228
CACGTCAA | -0.202
ACACCACT | -0.0175
GGCTTGCA | -0.118
CCGGCGGC | 0.407
ACCCGGCA | 0.174
AACTCCTC | 0.0657
TCCCGAAA | 0.238

Sequence | PBM E-score
AGGAAATA | 0.0859
GCGAGTCA | -0.0556
ATTCTCCA | -0.052
AAAAGAGA | -0.223
TCGGCGAA | 0.372
GACTCGGA | 0.4
AGACTTCG | -0.137
AATTCAGG | 0.127
CAGACTGG | -0.271
CAGGGCGC | 0.0102
GAAACTGC | 0.176
ACGGAGTC | 0.398
CGAGCGGA | 0.381
CTGTCCGA | 0.335
ACGGAGCA | 0.344
GCCCGGGC | 0.356
GCTAGATA | -0.085
CCGCACAC | 0.0213
GACGGAAC | 0.192
AGGTCCGG | 0.418
GTCCCGCA | 0.163
CCTTTCGC | 0.0666
CCGCTCCG | 0.444
ACTCGGTG | 0.0389
CCGCTTGC | 0.217

Sequence | PBM E-score
GCACCGTA | 0.0145
CCTCTACA | -0.252
AATCCGCC | 0.319
ATCCTCCA | -0.301
ACGCCGCT | 0.224
CCCCGGCG | 0.348
TCGGAAAA | 0.426
AACTTCCA | 0.0686
AATGCCGA | 0.392
CTTCGGAC | 0.399
CTTCCGAA | 0.371
TCAGAGCA | -0.282
AGGCCGTA | 0.0868
CGGAGGCC | 0.42
CGAAGGCA | -0.0856
ACGTGGAT | -0.233
GACTCCTC | -0.135
ACTCCTTA | -0.0802
GAGTTCCC | 0.0904
ACGGAAAA | 0.346
CCTCGGCA | 0.25
AAATCCGT | 0.362
GTGCAACA | -0.184
TAACTTGA | -0.237
CTGAGGTC | -0.297

Sequence | PBM E-score
CCGGAGGA | 0.465
ACTCCCAC | -0.035
AATGAACG | -0.131
CAGGAGTA | -0.0482
GGCTCCAA | -0.0143
CGGAGACG | 0.415
ACCGGACG | 0.369
AAAGCGAC | 0.031
AAACCGGA | 0.438
ATTCTCCG | 0.474
CTGAATTC | -0.0397
GGCGCGGA | 0.352
CGCGACAA | 0.106
ATTCTCTA | -0.0579
ACTTGACG | -0.135
CATCACAG | -0.108
GTTCGGAA | 0.403
GGGAACAA | 0.0828
ACTCCGCT | 0.417
TATCGGCA | 0.264
CTACGGAC | 0.261
CGACTGTA | -0.139
GCTATAGA | -0.234
TCCTTGAA | -0.227
AATAGATA | -0.126
